# Results filed as inconclusive are left out. Entries that show only a call come without a potency. Activity calls are given as the source filed them. Calls follow the shape of the dose curve; as a rule, active = well fitted cell-killing curve with a large enough effect; inconclusive = small, poorly fitted or top-dose-only effect; inactive = flat fitted curve, though single readings scatter.
# Experiment: Cell Viability - LYMP2-019 (AID 973); also: nearly all actives have a fitted effect of over 55% in size
# Settings: LYMP2-019 lymphoblastoid cell line viability; series mostly up to 92.2 µM
# Excerpt: NIH Chemical Genomics Center [NCGC]
# NIH Molecular Libraries Screening Centers Network [MLSCN]
# National Institutes of Environmental Health Sciences [NIEHS]
# National Toxicology Program [NTP]
# We have developed a 1536-well cell-based assay for quantitative high throughput screening (qHTS) against a number of cell lines to determine in vitro cytotoxicity of small molecules. This particular assay uses a human lymphoblastoid cell line (LYMP2-019) purchased from Coriell Institute for Medical Research.
# NCGC Assay Protocol Summary:
# The CellTiter-Glo luminescent cell viability assay (Promega) is a homogeneous method to measure the number of viable cells in culture. The end point readout of this assay is based on quantitation of intracellular ATP, an indicator of metabolic activity, using the luciferase reaction. Luciferase catalyzes the oxidation of beetle Luciferin to oxyluciferin and light in the presence of ATP. The luminescent signal is proportional to amount of ATP present.
# Using the CellTiter-Glo luminescent cell viability assay, the amount of cellular ATP was measured in the lymphoblastoid cell line with complete culture medium following compound treatment for 24 hours. The assay was performed in opaque white Kalypsys 1536-well plates. In the screen, tetraoctylammonium bromide was used as positive control. Library compounds were measured for their ability to cause acute toxicity in the cell line, as reflected by a decrease in intracellular ATP levels, in a concentration-dependent manner. […] AC50 values were determined from concentration-response data modeled with the standard Hill equation.
# qHTS protocol for CellTiter Glo lymphoblastoid cellular assay
# [Step] [Parameter] [Value] [Description]
# 1. Reagent; 5 uL; 2500 lymphoblastoid cells/well
# 2. Time; 5 hr; 37 C incubation
# 4. Controls; 23 nL; Tetraoctylammonium bromide 6.4pM to 92 uM
# 5. Time; 24 hr; 37 C incubation
# 6. Reagent; 5 uL; CellTiter Glo reagent
# 7. Time; 30 min; Room Temperature
# 8. Detection; Luminescence; Viewlux plate reader
# Keywords: cell viability, cytotoxicity, lymphoblastoid cell line, luminescence, NTPHTS, NTPHTS_NCGC, NIEHS, DSSTox, MLSMR, MLSCN, NIH Roadmap, qHTS, NCGC
# Potency is read from the fitted curve at half-maximal effect.
row,SMILES,Potency
1,CC(C)(C)OO,inactive
2,CCCC(=O)Cl,inactive
3,CC(O)CCl (stereo not given),inactive
4,C=CC(=C)C,inactive
5,Clc1cccc(C(Cl)(Cl)Cl)n1,inactive
6,Nc1ccccc1Cl,inactive
7,C=CCOC(=O)c1ccccc1N,inactive
8,CCOP(=S)(OCC)SCSC(C)(C)C,inactive
9,COC(=O)NC(=S)Nc1ccccc1NC(=S)NC(=O)OC,inactive
10,CCC[CH2][Sn]([Cl])([Cl])[Cl],inactive
11,Cc1cccc([N+](=O)[O-])c1,inactive
12,Clc1nc(Cl)nc(Cl)n1,inactive
13,O=C(Cl)C(Cl)(Cl)Cl,inactive
14,Cc1ccc(O)c(C)c1,inactive
15,ClC1=C(Cl)C2(Cl)C3C(Cl)C=CC3C1(Cl)C2(Cl)Cl (stereo not given),inactive
16,CC(C)(C)OOC(C)(C)C,inactive
17,CCN(CC)c1ccccc1,inactive
18,CCOc1ccc(N)cc1,inactive
19,Nc1c(Cl)c(Cl)nc(C(=O)O)c1Cl,inactive
20,N#CCCCl,inactive

row,SMILES,Potency
1,CCCCCCCCCc1ccc(O)cc1,inactive
2,C[C@H]1CCCC(=O)CCC/C=C/c2cc(O)cc(O)c2C(=O)O1,inactive
3,C=CC1CC=CCC1 (stereo not given),inactive
4,CCCSC(=O)Cl,inactive
5,ClC(Cl)=C(c1ccc(Cl)cc1)c1ccc(Cl)cc1,inactive
6,C[N+](C)(C)Cc1ccccc1,inactive
7,S=C=Nc1cccc2ccccc12,inactive
8,C[C@]12CC[C@H]3[C@@H](CCC4=CC(=O)CC[C@@]43C)[C@@H]1CC[C@@H]2O,inactive
9,O=[N+]([O-])c1ccc(Cl)c(Cl)c1,inactive
10,O=S1OCC2C(CO1)C1(Cl)C(Cl)=C(Cl)C2(Cl)C1(Cl)Cl (stereo not given),inactive
11,COP(=S)(OC)Oc1ccc([N+](=O)[O-])cc1,inactive
12,CC(=O)[O-].CC(=O)[O-].O.O.O.[Pb+2],inactive
13,Brc1ccc(Oc2cc(Br)c(Br)cc2Br)c(Br)c1,inactive
14,CCCCCCCC(=O)Cl,inactive
15,Clc1nc(Cl)nc(Nc2ccccc2Cl)n1,inactive
16,O=C1C(Cl)=C(Cl)C(=O)C(Cl)=C1Cl,25.1 µM (active)
17,ClC(Cl)=C(Cl)Cl,inactive
18,c1ccc(OP(Oc2ccccc2)Oc2ccccc2)cc1,inactive
19,C=CC(=O)OCC,inactive
20,CCSC(=O)Cl,inactive
